Out of some 310,000 compounds screened, about 14,000 (4.5%) showed an effect of 50% or more. Effects have a minus sign here. Shown is part of a subset that was picked to be rich in strong results.
Each compound was assayed against human ether-à-go-go-related gene (hERG) potassium channel (human, UniProt Q12809) (assay: primary screen, population patch clamp on CHO cells stably expressing hERG; higher = less effect of the substance).
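Further: peak tail current of the secondary pulse compared with the same well before compound.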

human ether-à-go-go-related gene (hERG) potassium channel, sequence (Q12809 whole entry, looked up): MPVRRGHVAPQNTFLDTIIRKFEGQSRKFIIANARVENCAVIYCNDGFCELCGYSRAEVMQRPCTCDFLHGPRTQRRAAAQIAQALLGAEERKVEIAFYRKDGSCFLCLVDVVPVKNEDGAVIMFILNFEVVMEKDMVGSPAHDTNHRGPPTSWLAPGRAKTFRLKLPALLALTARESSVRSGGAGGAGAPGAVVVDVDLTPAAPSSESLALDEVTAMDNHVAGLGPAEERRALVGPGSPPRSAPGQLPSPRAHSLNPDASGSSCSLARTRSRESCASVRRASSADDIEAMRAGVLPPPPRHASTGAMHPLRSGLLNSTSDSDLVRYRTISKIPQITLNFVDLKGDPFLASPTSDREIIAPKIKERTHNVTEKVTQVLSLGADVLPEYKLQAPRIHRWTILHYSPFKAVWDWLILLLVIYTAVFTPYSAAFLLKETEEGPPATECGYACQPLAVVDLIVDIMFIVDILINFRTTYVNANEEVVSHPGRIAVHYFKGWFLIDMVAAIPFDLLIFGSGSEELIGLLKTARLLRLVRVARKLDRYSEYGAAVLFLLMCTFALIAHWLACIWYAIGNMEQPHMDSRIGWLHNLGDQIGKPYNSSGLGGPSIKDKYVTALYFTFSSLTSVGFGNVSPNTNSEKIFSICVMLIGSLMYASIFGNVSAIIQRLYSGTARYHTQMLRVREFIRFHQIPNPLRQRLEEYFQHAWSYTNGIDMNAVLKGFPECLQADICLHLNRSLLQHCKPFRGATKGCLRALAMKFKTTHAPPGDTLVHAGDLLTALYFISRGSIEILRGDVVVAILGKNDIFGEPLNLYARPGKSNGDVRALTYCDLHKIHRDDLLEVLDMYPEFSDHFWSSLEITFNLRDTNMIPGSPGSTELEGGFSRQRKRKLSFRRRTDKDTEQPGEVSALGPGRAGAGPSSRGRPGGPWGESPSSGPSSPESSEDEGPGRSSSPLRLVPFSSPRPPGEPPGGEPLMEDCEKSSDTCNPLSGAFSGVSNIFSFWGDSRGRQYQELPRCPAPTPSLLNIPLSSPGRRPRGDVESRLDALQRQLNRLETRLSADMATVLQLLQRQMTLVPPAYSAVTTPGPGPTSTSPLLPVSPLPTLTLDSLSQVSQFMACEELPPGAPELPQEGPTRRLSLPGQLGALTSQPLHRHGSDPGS

SMILES	hERG current change (%, negative = inhibition) at 10uM [%]
CCOC(=O)C1CCN(C(=O)CN2C(=O)CSc3ccc(S(=O)(=O)N4CCOCC4)cc32)CC1	-22.6
CCN1CCN(c2ccc(S(=O)(=O)N3CCOCC3)cc2NC(=O)C(C)Oc2cccc(Cl)c2)CC1 (stereo not shown)	-70.8
CC1=C(C(=O)OC(C)C)C(c2cccs2)N2C(=O)CCSC2=N1 (stereo not shown)	-11.5
CC(C(=O)Nc1cccc([N+](=O)[O-])c1)n1nnc2ccccc21 (stereo not shown)	-33.5
COc1ccccc1OCC(=O)[O-].[Na+]	4.6
CCCCCOC(=O)C1=C(C)Nc2nnnn2C1c1ccc(OC)c(OC)c1OC (stereo not shown)	-41.4
CN1CCN(c2nc3ccccn3c(=O)c2/C=C(\C#N)S(=O)(=O)c2ccc(Cl)cc2)CC1	-51.9
COc1ccccc1CNC(=O)COC(=O)c1nc(Cl)ccc1Cl	-2.78
Cc1ccc(C)c(NC(=O)CN(C)S(=O)(=O)c2ccc(F)cc2)c1	3.47
COc1cc(CNc2ncc(-c3ccc(Br)cc3)n2C)cc(OC)c1O.O=C(O)C(=O)O	-60.5
c1nc(NCC2(N3CCOCC3)CCCCC2)c2ccsc2n1	-73.3
COc1ccccc1NC(=O)Cn1nc(-c2ccncc2)nc1SCC(=O)NC1CCCC1	-20.2
Cc1cc(C)cc(NC(=O)N2CCC(C(=O)c3ccc(F)cc3)CC2)c1	-77.7
CCCn1c(=NC(=O)c2c(-c3c(F)cccc3Cl)noc2C)c(C(=O)OCC)cc2c(=O)n3ccccc3nc21	5.26
O=C(CNC1CCCC1)Nc1ccc(S(=O)(=O)N2CCCCC2)cc1	-0.797
COCCNc1oc(-c2cccs2)nc1S(=O)(=O)c1ccc(C)cc1	-26.4
c1ccc(-c2cc(-c3ccccc3)n3ncnc3n2)cc1	-49.5
Cc1cc(C)nc(/N=C(\N)Nc2ccc(S(=O)(=O)Nc3nc(C)cc(C)n3)cc2)n1.Cl	38
COc1ccc(OC)c(CNc2ccc3c(c2)nc(C)n3C)c1	-68.4
COc1ccc(C2=NS(=O)(=O)N(C)C(C(=O)NCc3ccco3)=C2)cc1OC	-48.9

SMILES	hERG current change (%, negative = inhibition) at 10uM [%]
CCOc1ccc(-n2cnnn2)cc1S(=O)(=O)Nc1c(C)cccc1C	-19.4
CN1CCN(C(=O)Nc2cccc(-c3ccccc3)c2)CC1	-3.63
Cc1ccc(C)c(N2CCN(C(=O)CCNC(=O)Cn3ccc4ccccc4c3=O)CC2)c1	-3.39
CC(=O)N1CCN(Cc2nc3cc(NC(=O)Cn4nc(C)c5ccccc5c4=O)ccc3n2C)CC1	17.9
COc1ccc(NC(=O)CN2CCN(CC(=O)Nc3ccc(F)cc3)CC2)cc1Cl	-80.5
Cc1ccc(C2=NN(C(=O)CCC(=O)O)C(c3ccc4c(c3)OCO4)C2)cc1 (stereo not shown)	-2.17
COc1cc2[nH]c(C(=O)N3CCN(c4ccc(F)cc4)CC3)cc2c(OC)c1OC	17.9
CCOC(=O)CNC(=O)CSc1nnc(-c2ccc(OC)cc2)n1CC	10.5
CCc1noc(C)c1C(=O)N1CCCSC1=Nc1ccccc1OC	-8.77
COc1ccc(CCNC(=O)C2CCCN2C(=O)Nc2ccc(F)cc2)cc1OC (stereo not shown)	16.5
CCN(CC)S(=O)(=O)c1ccc(/C=C/C(=O)Nc2c(C)n(C)n(-c3ccccc3)c2=O)cc1	19.4
Cl.O=C(Nc1ccccc1)OCC(CN1CCCCC1)OC(=O)Nc1ccccc1 (stereo not shown)	-60.1
O=C(/C=C/c1ccc(Cl)cc1)NC(=S)N1C[C@H]2C[C@H](C1)c1cccc(=O)n1C2	-53.1
COc1cccc(CC(NC(C)=O)C(=O)NC2CCN(c3c(Cc4ccccc4)c(C)nc4ncnn34)CC2)c1 (stereo not shown)	-0.458
CCOC(=O)Cn1c(=O)oc2cc(S(=O)(=O)N3CCCc4ccccc43)ccc21	-26.9
Cc1ccc(S(=O)(=O)N(CC(O)CN2CCCC2)c2ccccc2)cc1 (stereo not shown)	-62.2
CC(C)(CO)Nc1ccc([N+](=O)[O-])cc1[N+](=O)[O-]	-8.26
CCN1CCN(C(=O)CN(c2cc(OC)ccc2OC)S(C)(=O)=O)CC1	16.2
CC(=O)c1cccc(NC(=O)c2ccc(NC(=O)CC3SC(N4CCCCC4)=NC3=O)cc2)c1 (stereo not shown)	10.3
O=C(C1CCN(S(=O)(=O)c2ccc(Br)s2)CC1)N1CCN(c2ccccc2)CC1	-10.5

SMILES	hERG current change (%, negative = inhibition) at 10uM [%]
CSc1ccccc1NC(=O)CN(Cc1ccccc1)S(C)(=O)=O	4.1
COc1ccc(OC(C)C(=O)Nc2ccc([N+](=O)[O-])cc2)cc1 (stereo not shown)	3.6
Cc1ccc(S(=O)(=O)N(C)C)cc1NC(=O)COC(=O)/C=C/c1ccc2c(c1)OCO2	-9.63
CC(=O)Nc1c(C(=O)c2ccccc2)oc2ccccc12	-10.3
Cc1cc(C(=O)NCCC2=CCCCC2)c(C)o1	7.75
CC1(c2ccccc2)CC(C)(C)N2C(=O)C(=O)c3cccc1c32 (stereo not shown)	19.6
CN(CC(=O)NCc1ccncc1)S(=O)(=O)c1ccc(F)cc1	-0.77
CCN(CC)CCCNc1oc(/C=C/c2ccccc2)nc1C#N	-71
CCOc1ccc(S(=O)(=O)N2CCCCC2)cc1NC(=O)Cc1ccsc1	2.15
O=C(Nc1cccnc1Cl)c1cc(-c2ccccc2O)on1	-5.16
CSc1ccc(/C=C(\C#N)C(=O)NC2CCCCC2C)cc1 (stereo not shown)	-21.7
CCN(CC)CCN(Cc1cc2cc(C)ccc2[nH]c1=O)C(=S)NCc1ccco1	-43.4
Cc1ccc(S(=O)(=O)NCCSc2nnnn2C)cc1	-2.53
CCCOc1ccc(/C=N/Nc2cc(N3CCOCC3)ncn2)c(O)c1	13.4
Cl.c1ccc2c(c1)oc1c(NCCN3CCOCC3)ncnc12	-5.4
CCOc1ccc(OCCC(=O)Nc2ccc3c(c2)OCO3)cc1	10.2
COc1ccc(NC(=O)c2cccs2)c([N+](=O)[O-])c1	-3.28
COc1ccccc1-c1nc2n(n1)C(c1cccs1)C(C(=O)Nc1cccnc1)=C(C)N2 (stereo not shown)	-31.7

Reference: publication PMC4336329 (PLoS ONE, 2015)
